The values below come from PubChem BioAssay (Tox21).

Assay [1] can be described thus: qHTS assay to test for compound auto fluorescence at 535 nm (green) in HEK293 cells (AID 720680). Background: qHTS replaces the single test concentration by a dilution series.
Assay [2] is described as follows: qHTS assay to test for compound auto fluorescence at 460 nm (blue) in HEK293 cell free culture (AID 720681). In outline:
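Compounds were added to cell-free DMEM with 10% FBS and fluorescence read directly. The blue channel used 405 nm excitation and 460 nm emission, with triamterene as the reference fluorophore.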

The nature of assay [3]: qHTS assay to test for compound auto fluorescence at 535 nm (green) in HEK293 cell free culture (AID 720682). In outline: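 Each library compound, or DMSO control, is added by pintool to medium alone, comprising DMEM and 10% FBS. Emission at 535 nm following 485 nm excitation is quantified against fluorescein.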
Assay [4] is described as follows: qHTS assay to test for compound auto fluorescence at 590 nm (red) in HepG2 cell free culture (AID 720684). The essentials: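 Rose Bengal sodium served as the reference for red signal. Test compounds were dispensed into serum-containing MEM (10% FBS) without cells, and plates were read at 540/590 nm.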
Assay [5] can be described thus: qHTS assay to test for compound auto fluorescence at 460 nm (blue) in HepG2 cell free culture (AID 720685). The essentials:
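Cell-free plates of MEM plus 10% FBS received 23 nL compound or DMSO vehicle; blue-channel (405/460 nm) intensity scored against triamterene as reference fluorophore.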

A short description of assay [6]: qHTS assay to test for compound auto fluorescence at 535 nm (green) in HepG2 cell free culture (AID 720686).
The nature of assay [7]: qHTS assay to test for compound auto fluorescence at 460 nm (blue) in HepG2 cells (AID 720687). The essentials:
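HepG2 cells in MEM with 10% FBS, attached overnight at 37 C, were exposed to compound or DMSO for 1 hr at 37 C, 5% CO2. Blue fluorescence was read at 405/460 nm, with triamterene as reference fluorophore.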

The target in assay [8] is Glucocorticoid receptor (Homo sapiens) (UniProt P04150). The assay is described as follows: qHTS assay to identify small molecule agonists of the glucocorticoid receptor (GR) signaling pathway (AID 720691; active = well fitted activation curve with a large enough effect in the signal ratio in the repeat runs, not every such curve was filed as active; the % refers to the signal ratio). The essentials: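 HeLa GR-bla reporter line; cells pre-incubated 4 h, compound in DMSO 18 h at 37 C; LiveBLAzer B/G FRET substrate 2 h RT; fluorescence intensity read-out.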
Sequence of Glucocorticoid receptor (Homo sapiens) (P04150 whole entry, looked up): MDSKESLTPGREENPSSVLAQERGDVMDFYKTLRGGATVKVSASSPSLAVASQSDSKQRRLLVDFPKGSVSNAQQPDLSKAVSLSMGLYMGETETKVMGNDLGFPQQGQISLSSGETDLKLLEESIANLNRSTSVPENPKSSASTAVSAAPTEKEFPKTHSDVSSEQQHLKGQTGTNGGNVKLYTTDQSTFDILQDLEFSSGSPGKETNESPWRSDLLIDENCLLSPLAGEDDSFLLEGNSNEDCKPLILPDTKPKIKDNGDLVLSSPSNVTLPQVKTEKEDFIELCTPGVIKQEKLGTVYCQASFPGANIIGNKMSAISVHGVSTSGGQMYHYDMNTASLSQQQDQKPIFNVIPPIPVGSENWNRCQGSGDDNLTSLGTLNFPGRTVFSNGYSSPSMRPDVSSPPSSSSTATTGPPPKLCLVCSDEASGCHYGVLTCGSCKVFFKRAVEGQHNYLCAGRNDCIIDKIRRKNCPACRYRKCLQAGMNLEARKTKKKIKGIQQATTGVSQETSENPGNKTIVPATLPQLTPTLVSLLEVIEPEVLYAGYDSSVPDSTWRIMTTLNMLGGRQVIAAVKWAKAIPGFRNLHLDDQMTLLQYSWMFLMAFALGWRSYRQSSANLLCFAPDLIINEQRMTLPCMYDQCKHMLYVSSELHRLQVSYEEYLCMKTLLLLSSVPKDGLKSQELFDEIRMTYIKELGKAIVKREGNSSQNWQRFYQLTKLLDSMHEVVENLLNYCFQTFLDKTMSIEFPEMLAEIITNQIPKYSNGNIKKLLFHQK

Assay [9] shares this target. Briefly: qHTS assay to identify small molecule antagonists of the glucocorticoid receptor (GR) signaling pathway (AID 720692; active = well fitted inhibition curve with a large enough effect in the signal ratio in the repeat runs, not every such curve was filed as active; the % refers to the signal ratio). The essentials:
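Read-out: beta-lactamase FRET substrate fluorescence, 2 h at room temperature, in HeLa cells stably carrying a GRE-driven bla reporter. Compounds were co-incubated with 5 nM dexamethasone agonist (final) for 18 h at 37 C.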

The nature of assay [10]: qHTS assay to identify small molecule antagonists of the glucocorticoid receptor (GR) signaling pathway - cell viability counter screen (AID 720693). Note: nearly all actives have a fitted effect of over 55% in size.
A short description of assay [11]: qHTS assay for identifying genotoxic compounds that show differential cytotoxicity against isogenic chicken DT40 cell lines with known DNA damage response pathways - wild type cell line (AID 743012). Note: nearly all actives have a fitted effect of over 60% in size. Note: potency is the fitted concentration of half-maximal effect. The essentials:
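CellTiter-Glo luminescence readout of viability in wild type DT40 cells after 40 h compound exposure at 37 C/5% CO2; 300 cells/well; reagent incubated 30 min at room temperature before reading.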

The nature of assay [12]: qHTS assay for identifying genotoxic compounds that show differential cytotoxicity against isogenic chicken DT40 cell lines with known DNA damage response pathways - Rev3 mutant cell line (AID 743014). Note: nearly all actives have a fitted effect of over 55% in size. Note: potency is the fitted concentration of half-maximal effect.
A short description of assay [13]: qHTS assay for identifying genotoxic compounds that show differential cytotoxicity against isogenic chicken DT40 cell lines with known DNA damage response pathways - Rad54/Ku70 mutant cell line (AID 743015). Note: nearly all actives have a fitted effect of over 60% in size. Note: potency is the fitted concentration of half-maximal effect.
Assay [14] in a line: qHTS assay to identify small molecule antagonists of the androgen receptor (AR) signaling pathway - cell viability counter screen (AID 743033; note: nearly all actives have a fitted effect of over 45% in size).
The nature of assay [15]: qHTS assay to identify small molecule antagonists of the androgen receptor (AR) signaling pathway using the MDA cell line - cell viability counter screen (AID 743041; note: nearly all actives have a fitted effect of over 45% in size). The essentials: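 Cytotoxicity counter screen: MDA-kb2 AR-luc cells, compound + R1881, 16 h, 37C, 0% CO2; CellTiter-Fluor added at 15.5 h, fluorescence read after 30 min.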
Assay [16] can be described thus: qHTS assay to test for compound auto fluorescence at 590 nm (red) in HEK293 cell free culture (AID 720683). In outline:
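Cell-free wells of DMEM with 10% FBS received compound, and intrinsic fluorescence was read at excitation/emission 540/590 nm. Values expressed as equivalence to Rose Bengal sodium.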

Assay [17] concerns the target Androgen receptor (Homo sapiens) (UniProt P10275). Briefly: qHTS assay to identify small molecule antagonists of the androgen receptor (AR) signaling pathway (AID 743035; active = well fitted inhibition curve with a large enough effect in the signal ratio in the repeat runs, not every such curve was filed as active; the % refers to the signal ratio). The essentials: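 AR-bla HEK293 reporter cells; 4 h settle at 37C/5% CO2; compound + R1881 agonist, 16 h at 37C; LiveBLAzer B/G FRET substrate 2 h RT; fluorescence intensity read. qHTS format.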

For assay [18] the target is unchanged. The assay is described as follows: qHTS assay to identify small molecule agonists of the androgen receptor (AR) signaling pathway (AID 743036; active = well fitted activation curve with a large enough effect in the signal ratio in the repeat runs, with a control signal flat, not every such curve was filed as active; the % refers to the signal ratio). In outline:
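Following a 4 h settling period, AR-UAS-bla HEK293 cells were dosed with compounds for 16 h at 37C. A 2 h room-temperature incubation with LiveBLAzer B/G FRET substrate preceded the fluorescence measurement.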

Assay [19] has the same target. The assay is described as follows: qHTS assay to identify small molecule agonists of the androgen receptor (AR) signaling pathway using the MDA cell line (AID 743040; note: nearly all actives have a fitted effect of over 20% in size). The essentials:
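Luciferase read-out, ONE-Glo, 30 min RT. Cells: MDA-kb2 AR-luc, MMTV promoter with AR and GR response elements. Compound exposure 16 h, 37C, 0% CO2, after 5 h pre-incubation. qHTS agonist mode.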

Assay [20] has the same target. Briefly: qHTS assay to identify small molecule antagonists of the androgen receptor (AR) signaling pathway using the MDA cell line (AID 743042; note: nearly all actives have a fitted effect of over 55% in size). In outline:
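MDA-kb2 breast carcinoma cells carrying MMTV-luciferase (AR/GR responsive) were co-treated with compounds and the agonist R1881 for 16 h at 37C. Inhibition read as ONE-Glo luminescence; CellTiter-Fluor fluorescence measured in parallel for cytotoxicity.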

A number with no mark means an inactive call. Results filed as inconclusive are left out. Active and inactive are the calls of the source. Unless noted, calls come from the whole dose curve; as a rule, active = well fitted curve in the direction sought with a large enough effect in the repeat runs; inconclusive = weak or mixed curves; inactive = no such curve, though single readings can be large; an effect the other way counts as inactive or inconclusive.

Sequence of Androgen receptor (Homo sapiens) (P10275 whole entry, looked up): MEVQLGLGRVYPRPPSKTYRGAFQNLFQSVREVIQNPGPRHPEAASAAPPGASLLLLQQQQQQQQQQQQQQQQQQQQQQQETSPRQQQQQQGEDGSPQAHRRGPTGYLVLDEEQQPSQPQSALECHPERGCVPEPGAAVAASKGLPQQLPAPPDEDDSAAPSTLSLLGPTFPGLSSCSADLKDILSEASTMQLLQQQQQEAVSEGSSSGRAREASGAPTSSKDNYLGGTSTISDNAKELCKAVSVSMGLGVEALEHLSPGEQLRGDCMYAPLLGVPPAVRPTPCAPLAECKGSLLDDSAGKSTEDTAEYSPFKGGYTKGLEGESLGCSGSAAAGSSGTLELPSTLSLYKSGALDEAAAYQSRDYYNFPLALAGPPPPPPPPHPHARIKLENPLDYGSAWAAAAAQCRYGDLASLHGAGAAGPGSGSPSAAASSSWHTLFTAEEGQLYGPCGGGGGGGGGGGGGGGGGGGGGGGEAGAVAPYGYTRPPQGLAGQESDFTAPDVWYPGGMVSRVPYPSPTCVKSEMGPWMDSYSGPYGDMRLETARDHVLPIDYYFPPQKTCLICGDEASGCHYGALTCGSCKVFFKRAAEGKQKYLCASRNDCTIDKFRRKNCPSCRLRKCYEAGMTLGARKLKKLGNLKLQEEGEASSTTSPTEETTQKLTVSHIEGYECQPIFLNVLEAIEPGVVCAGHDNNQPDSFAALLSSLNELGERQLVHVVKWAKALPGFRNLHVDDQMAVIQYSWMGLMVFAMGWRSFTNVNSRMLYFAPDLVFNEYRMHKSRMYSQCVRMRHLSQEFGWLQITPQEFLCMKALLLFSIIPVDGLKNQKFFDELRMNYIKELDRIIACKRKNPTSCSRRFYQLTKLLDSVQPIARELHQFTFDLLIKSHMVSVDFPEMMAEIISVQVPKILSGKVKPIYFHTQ

For the molecule `Oc1ccc(C2CNCCc3c2cc(O)c(O)c3Cl)cc1` (configuration not stated), the result in [1], in assay [2], in assay [3], in assay [4], in [5] and in assay [6] was inactive. In addition, the molecule was classed as inactive in [7] and in [10]. Besides, the Potency entry in [8], in [9], in [11], in assay [12], in assay [13] and in assay [14] was “inactive” each time. In addition, in assay [15], the Potency result is “inactive”.
Consider `CCCCCSCCCCC`, for which the outcome in assay [1], in assay [2], in [3], in [16], in assay [4] and in assay [5] was inactive. Besides, the result in assay [6], in [7] and in assay [10] was inactive. The Potency in assay [12] was 61.1 µM (active). Also, the Potency entry in assay [14] and in assay [15] was “inactive” throughout.
For `N=C(N)c1ccccc1`, the molecule was classed as inactive in [1], in [2], in [3], in [16], in [4] and in assay [5]. For the same molecule, the outcome in assay [6] and in assay [10] was inactive. Moreover, the Potency entry in assay [11], in assay [13], in assay [14] and in assay [15] was “inactive” throughout.
`N=C(N)c1ccc(OCCCOc2ccc(C(=N)N)cc2)cc1`: the molecule was called inactive in [1], in [2], in [3], in [4], in [5] and in [6]. Besides, the molecule was called inactive in [7] and in assay [10]. For the same molecule, the Potency entry in assay [8], in assay [14] and in assay [15] was “inactive” in each case. Also, the Potency in assay [11] was 4.22 µM (active); in assay [12], 8.41 µM (active); in assay [13], 5.96 µM (active).
For `CC(=O)CC(C)C`, the outcome in assay [1], in assay [2], in assay [3], in [4], in assay [5] and in assay [6] was inactive. In addition, the molecule was called inactive in [7], in assay [10], in assay [17] and in [18]. Also, the Potency entry in [8], in [9], in [11], in assay [12], in [13] and in [14] was “inactive” in each case. Besides, the Potency result in assay [19], in [15] and in [20] was “inactive” in each case.
On to `C=COCC1CCC(CO)CC1` (configuration not stated), for which the molecule was called inactive in [1], in assay [2], in assay [3], in assay [4], in assay [5] and in assay [6]. The result in assay [7] and in assay [10] was inactive. Also, the Potency result in assay [8], in assay [9], in assay [11], in assay [12], in assay [13] and in assay [14] was “inactive” throughout. Besides, in [15], the Potency result is “inactive”.
For the molecule `Nc1ccccc1S(=O)(=O)O`, the result in [1], in assay [2], in assay [3], in assay [4], in assay [5] and in assay [6] was inactive. Also, the result in assay [7] and in [10] was inactive. For the same molecule, the Potency entry in assay [11], in assay [12], in assay [14] and in assay [15] was “inactive” throughout.
Take `COC(=O)CCSCCC(=O)OC`: the call in assay [1], in assay [2], in assay [3], in assay [4], in [5] and in assay [6] was inactive. The call in [7] and in assay [10] was inactive. Also, the Potency entry in assay [8], in [11], in assay [12], in [14] and in assay [15] was “inactive” each time.
As for `Nc1ccc(S(=O)(=O)Nc2ccnn2-c2ccccc2)cc1`, the outcome in assay [1], in assay [2], in assay [3], in assay [4], in [5] and in assay [6] was inactive. Moreover, the result in assay [7] and in assay [10] was inactive. In addition, the Potency entry in assay [8], in assay [9], in [11], in [12], in [13] and in assay [14] was “inactive” throughout. Further, the Potency entry in assay [15] is “inactive”.
